Source: PubChem BioAssay (NCI)
Compounds without any hit were thinned out: in the full panel of roughly 83,000, 20% have a hit.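 Testing used 96-well plates and a 48-hour single-concentration exposure. Example: -40 means 40% of the starting cells died.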 Unmarked numbers belong to inactive results. The source made the active and inactive calls. How the source made its calls: active means growth percent below 10; inactive means the rest.

Tests used:
Experiment in all cases: NCI-60 one-dose screen, 48 h (100 = growth as untreated, 0 = no growth, -100 = all killed)
[1] = tested on: HCT-15 colon; details: 10 µM unless noted
[2] = tested on: HT29 colon; details: 10 µM unless noted
[3] = tested on: SNB-75 CNS; details: 10 µM unless noted
[4] = tested on: SNB-19 CNS; details: 10 µM unless noted
[5] = tested on: U251 CNS; details: 10 µM unless noted
[6] = tested on: PC-3 prostate; details: 10 µM unless noted
[7] = tested on: SK-MEL-5 melanoma; details: 10 µM unless noted
[8] = tested on: UACC-62 melanoma; details: 10 µM unless noted
[9] = tested on: LOX IMVI melanoma; details: 10 µM
[10] = tested on: SK-MEL-28 melanoma; details: 10 µM unless noted
[11] = tested on: SK-MEL-2 melanoma; details: 10 µM unless noted
[12] = tested on: EKVX NSCLC; details: 10 µM unless noted
[13] = tested on: SN12C renal; details: 10 µM unless noted
[14] = tested on: UO-31 renal; details: 10 µM unless noted
[15] = tested on: TK-10 renal; details: 10 µM unless noted
[16] = tested on: ACHN renal; details: 10 µM unless noted
[17] = tested on: CAKI-1 renal; details: 10 µM unless noted
[18] = tested on: A498 renal; details: 10 µM unless noted
[19] = tested on: CCRF-CEM leukemia; details: 10 µM unless noted
[20] = tested on: MOLT-4 leukemia; details: 10 µM unless noted

| Compound | growth [1] | growth [2] | growth [3] | growth [4] | growth [5] | growth [6] | growth [7] | growth [8] | growth [9] | growth [10] | growth [11] | growth [12] [%] | growth [13] | growth [14] | growth [15] [%] | growth [16] | growth [17] | growth [18] | growth [19] | growth [20] |
| --- | --- | --- | --- | --- | --- | --- | --- | --- | --- | --- | --- | --- | --- | --- | --- | --- | --- | --- | --- | --- |
| COc1cc(/C=C2\SC(=S)N(/C=C/c3nc4ccccc4[nH]c3=O)C2=O)cc(OC)c1OC | 91.7% | 90.6% | 66.9% | 97.5% | 81.8% | 95.2% | 82.7% | 81.9% | 56.7% | 90.5% | 81.1% | 84.6 | 98.2% | 2.14% (active) | 70.1 | 82.4% | 87.2% | 60% | 91.7% | 91.2% |
| O=C(O)c1cccc2cccc(-c3c4ccc(=O)c(O)c-4oc4c(O)c(O)ccc34)c12 | 105% | 103% | 89.6% | 98.1% | 99.5% | 92.3% | 94.6% | 90.6% | 90% | 97.6% | 96.8% | 83.7 | 91% | 66.6% | 110 | – | 90.2% | 104% | 94.7% | 82.2% |
| CCOC(=O)c1[nH]c(C#N)c(C(=O)OCC)c1C | 92.2% | 103% | 96.9% | 106% | 99.1% | 102% | 102% | 91.2% | 107% | 112% | 104% | 93.3 | 92.5% | 90.2% | 104 | 101% | 94.7% | 96.7% | 97.3% | – |
| NC(=S)N/N=C\c1nccc2c(N)cccc12 | 29.6% | 37.9% | 13.6% | 30.1% | 17.8% | 46.6% | 10.8% | -29% (active) | 5.29% (active) | 44.6% | 39.3% | 34.5 | 8.66% (active) | -8.44% (active) | 48 | -7.84% (active) | -23.9% (active) | 12.2% | – | 3.28% (active) |
| O=[N+]([O-])/C(=C/c1ccccc1)c1ccccc1 | 99.6% | 99% | 106% | 110% | 97.4% | 100% | 103% | 108% | 96.3% | 100% | 107% | – | 103% | 84.4% | 89.5 | 101% | 106% | 107% | 97.5% | 99% |
| CCCCC(CCc1ccc([N+](=O)[O-])cc1)(C(C)=O)C(=O)OCC (stereo not drawn) | 94.7% | 94.2% | 85.1% | 108% | 95.3% | 81.2% | 93.2% | 97.5% | 95.8% | 100% | 99.6% | – | 103% | 67.7% | 97.3 | 114% | 96.8% | 50.6% | 94.5% | 90.3% |
| CCCCCCCCCCCCCCCCSC(=NCC)NCC | -36% (active) | -61.4% (active) | 53.3% | 55.3% | 4.98% (active) | -42% (active) | -38% (active) | -8.15% (active) | -91.1% (active) | 43% | -21.6% (active) | – | 18.6% | -13.2% (active) | 50.7 | -21.6% (active) | -25.9% (active) | 67.4% | -48.9% (active) | -47.7% (active) |
| OCCOSCCO | 89% | 106% | 99.3% | 110% | 101% | 113% | 101% | 114% | 103% | 108% | 106% | – | – | 96.3% | 100 | 91.2% | 101% | 120% | 107% | 104% |
| O=C(c1ccccc1)N(CCCl)C(=O)N(CCCl)C(=O)c1ccccc1 | 99.4% | 97.4% | 98.8% | 90.5% | 102% | 88.5% | 96.2% | 93.8% | 88.2% | 106% | 93.5% | – | 94.1% | 82.4% | 103 | 94.1% | 97.3% | 96.6% | 100% | 86.3% |
| O=[N+]([O-])c1cc(-c2ccccc2)c(O)c([N+](=O)[O-])c1 | 79.4% | 92.4% | 74.3% | 68.2% | 84.2% | 78.3% | 29.2% | 32% | 82.9% | 66.2% | 75.2% | – | – | – | 89.2 | 87.7% | – | 82.3% | 16.3% | 71.9% |
| CC1CC(C)(C)OB(OC(C)CC(C)(C)OB2OC(C)CC(C)(C)O2)O1 (stereo not drawn) | 104% | 99.2% | 115% | 104% | 94.2% | 97.5% | 101% | 106% | 93.7% | 104% | 103% | – | 101% | 90.9% | 93.6 | 108% | 105% | 118% | 104% | 99.2% |
| Oc1c(Cl)cc(Cl)cc1C(c1cc(Cl)cc(Cl)c1O)C(Cl)(Cl)Cl | 2.87% (active) | 7.53% (active) | -7.64% (active) | 19.2% | 4.24% (active) | -7.63% (active) | -38.8% (active) | 11.8% | 0.701% (active) | 30.4% | -33.9% (active) | – | 0.98% (active) | -21.4% (active) | 13 | -19.7% (active) | – | -26.6% (active) | 8.74% (active) | 3.86% (active) |
| CCCCCC[C@@H](O)C/C=C\CCCCCCCC(=O)OCCOC | 103% | 101% | 90% | 97.8% | 105% | 90.4% | 96.2% | 90.6% | 86% | 105% | 97.6% | 79.1 | – | – | 99.1 | 100% | 103% | 107% | 94.3% | 122% |
| CN(C)c1ccc(C(C#N)(c2ccccc2)c2ccc(N(C)C)cc2)cc1 | 71.8% | 14.6% | 57.1% | 63.7% | 7.62% (active) | 69.4% | 81.6% | 70.5% | 51.1% | 60.2% | 85.2% | – | 14.4% | 53% | 71.8 | 49.3% | 79.4% | – | 69.3% | 68.5% |
| CCCc1cc(=O)oc2c3c(c4c(c12)OC(C)(C)CC4)OC(C)[C@H](C)[C@@H]3O (stereo partly drawn) | 55.5% | 58.8% | 91.5% | 94.4% | 75.1% | 42.7% | 86.9% | 68.9% | 83.1% | 93.1% | 13.6% | – | 81% | 34.9% | 139 | 66.1% | 104% | 63% | 84.8% | 54.9% |
| NC1=C(Br)C(=O)c2ncccc2C1=O | 2.56% (active) | 49.1% | -84.2% (active) | -86.7% (active) | -82.2% (active) | 11.9% | -98.3% (active) | -96.3% (active) | -71.2% (active) | -87.4% (active) | -54.1% (active) | – | -84.8% (active) | -96.8% (active) | 79.1 | -7.81% (active) | -81.2% (active) | 113% | 10.5% | -5.62% (active) |
